The supplement of paper PMC11732987, “Enantioselective OTUD7B fragment discovery through chemoproteomics screening and high-throughput optimisation” (Communications Chemistry, 2025)

Assays:
Assay in all cases: log2 ratio of Biotin-Ahx-Ub-VS probe labelling (fragment/DMSO); higher = less target engagement (more negative = stronger competition), active = hit call of the paper (q ≤ 0.05, log2 ratio ≤ -1)
Details in all cases: compound concentration: 200 uM; treatment time: 3 h
USP42 = target: T1, USP42 (UniProt Q9H9J4)
T1 sequence (whole entry): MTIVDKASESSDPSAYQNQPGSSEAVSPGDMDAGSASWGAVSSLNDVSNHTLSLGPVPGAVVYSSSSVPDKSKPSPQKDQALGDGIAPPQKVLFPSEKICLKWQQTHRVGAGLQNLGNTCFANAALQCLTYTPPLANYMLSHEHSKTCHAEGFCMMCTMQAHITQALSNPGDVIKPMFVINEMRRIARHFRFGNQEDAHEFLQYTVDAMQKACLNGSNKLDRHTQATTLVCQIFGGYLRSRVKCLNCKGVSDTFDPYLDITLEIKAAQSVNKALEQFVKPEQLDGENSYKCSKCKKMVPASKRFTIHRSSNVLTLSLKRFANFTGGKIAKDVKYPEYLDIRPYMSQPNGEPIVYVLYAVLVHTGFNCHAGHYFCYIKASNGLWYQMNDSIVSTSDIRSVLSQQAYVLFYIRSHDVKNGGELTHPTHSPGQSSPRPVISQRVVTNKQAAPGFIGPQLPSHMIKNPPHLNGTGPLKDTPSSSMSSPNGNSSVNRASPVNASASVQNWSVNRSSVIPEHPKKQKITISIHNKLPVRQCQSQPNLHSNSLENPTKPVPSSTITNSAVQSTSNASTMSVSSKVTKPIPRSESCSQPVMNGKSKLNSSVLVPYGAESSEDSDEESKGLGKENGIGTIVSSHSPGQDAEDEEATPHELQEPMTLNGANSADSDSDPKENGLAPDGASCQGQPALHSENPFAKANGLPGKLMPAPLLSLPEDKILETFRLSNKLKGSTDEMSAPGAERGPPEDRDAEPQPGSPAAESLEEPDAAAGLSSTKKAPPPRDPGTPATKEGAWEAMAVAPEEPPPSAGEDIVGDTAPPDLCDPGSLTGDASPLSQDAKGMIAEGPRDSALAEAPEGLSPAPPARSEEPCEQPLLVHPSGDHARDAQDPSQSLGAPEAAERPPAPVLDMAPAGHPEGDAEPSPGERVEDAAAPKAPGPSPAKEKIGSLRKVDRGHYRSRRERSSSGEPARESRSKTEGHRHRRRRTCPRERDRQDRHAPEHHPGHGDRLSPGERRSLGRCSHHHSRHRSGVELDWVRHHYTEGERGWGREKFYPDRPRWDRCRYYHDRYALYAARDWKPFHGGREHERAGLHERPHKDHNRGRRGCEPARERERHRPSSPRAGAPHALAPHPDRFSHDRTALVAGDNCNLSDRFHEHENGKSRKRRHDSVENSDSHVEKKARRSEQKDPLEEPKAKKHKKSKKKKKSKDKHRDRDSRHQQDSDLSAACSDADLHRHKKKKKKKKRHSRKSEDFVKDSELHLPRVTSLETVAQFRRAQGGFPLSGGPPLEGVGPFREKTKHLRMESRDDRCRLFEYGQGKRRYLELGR
In short: (§1)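 HEK293T lysate, 495 µg per sample in Tris/CHAPS/IGEPAL buffer with protease inhibitors, was treated in triplicate with fragment at 200 µM or vehicle for 3 h and then with Biotin-Ahx-Ub-VS at 0.5 µM final for 1 h. Labelled DUBs were NeutrAvidin-enriched, digested with LysC and trypsin, and run by diaPASEF LC-MS/MS. Spectronaut label-free quantities were global-median-normalised, and values are average log2 fragment/vehicle ratios by unpaired t-test on proteins with ≥2 unique peptides.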

USP46 = USP46 (UniProt P62068)
USP46, sequence (P62068 whole entry): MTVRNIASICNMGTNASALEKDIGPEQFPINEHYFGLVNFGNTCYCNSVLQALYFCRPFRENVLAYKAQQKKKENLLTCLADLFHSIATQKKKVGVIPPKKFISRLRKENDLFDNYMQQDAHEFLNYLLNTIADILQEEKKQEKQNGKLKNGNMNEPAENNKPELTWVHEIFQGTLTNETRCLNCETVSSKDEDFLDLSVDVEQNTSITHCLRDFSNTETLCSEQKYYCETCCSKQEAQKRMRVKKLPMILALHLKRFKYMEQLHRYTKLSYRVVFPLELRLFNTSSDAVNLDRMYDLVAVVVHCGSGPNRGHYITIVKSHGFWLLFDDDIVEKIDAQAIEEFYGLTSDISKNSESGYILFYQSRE
In short: as §1

USP47 = target: T2, USP47 (UniProt Q96K76)
T2 sequence (whole entry): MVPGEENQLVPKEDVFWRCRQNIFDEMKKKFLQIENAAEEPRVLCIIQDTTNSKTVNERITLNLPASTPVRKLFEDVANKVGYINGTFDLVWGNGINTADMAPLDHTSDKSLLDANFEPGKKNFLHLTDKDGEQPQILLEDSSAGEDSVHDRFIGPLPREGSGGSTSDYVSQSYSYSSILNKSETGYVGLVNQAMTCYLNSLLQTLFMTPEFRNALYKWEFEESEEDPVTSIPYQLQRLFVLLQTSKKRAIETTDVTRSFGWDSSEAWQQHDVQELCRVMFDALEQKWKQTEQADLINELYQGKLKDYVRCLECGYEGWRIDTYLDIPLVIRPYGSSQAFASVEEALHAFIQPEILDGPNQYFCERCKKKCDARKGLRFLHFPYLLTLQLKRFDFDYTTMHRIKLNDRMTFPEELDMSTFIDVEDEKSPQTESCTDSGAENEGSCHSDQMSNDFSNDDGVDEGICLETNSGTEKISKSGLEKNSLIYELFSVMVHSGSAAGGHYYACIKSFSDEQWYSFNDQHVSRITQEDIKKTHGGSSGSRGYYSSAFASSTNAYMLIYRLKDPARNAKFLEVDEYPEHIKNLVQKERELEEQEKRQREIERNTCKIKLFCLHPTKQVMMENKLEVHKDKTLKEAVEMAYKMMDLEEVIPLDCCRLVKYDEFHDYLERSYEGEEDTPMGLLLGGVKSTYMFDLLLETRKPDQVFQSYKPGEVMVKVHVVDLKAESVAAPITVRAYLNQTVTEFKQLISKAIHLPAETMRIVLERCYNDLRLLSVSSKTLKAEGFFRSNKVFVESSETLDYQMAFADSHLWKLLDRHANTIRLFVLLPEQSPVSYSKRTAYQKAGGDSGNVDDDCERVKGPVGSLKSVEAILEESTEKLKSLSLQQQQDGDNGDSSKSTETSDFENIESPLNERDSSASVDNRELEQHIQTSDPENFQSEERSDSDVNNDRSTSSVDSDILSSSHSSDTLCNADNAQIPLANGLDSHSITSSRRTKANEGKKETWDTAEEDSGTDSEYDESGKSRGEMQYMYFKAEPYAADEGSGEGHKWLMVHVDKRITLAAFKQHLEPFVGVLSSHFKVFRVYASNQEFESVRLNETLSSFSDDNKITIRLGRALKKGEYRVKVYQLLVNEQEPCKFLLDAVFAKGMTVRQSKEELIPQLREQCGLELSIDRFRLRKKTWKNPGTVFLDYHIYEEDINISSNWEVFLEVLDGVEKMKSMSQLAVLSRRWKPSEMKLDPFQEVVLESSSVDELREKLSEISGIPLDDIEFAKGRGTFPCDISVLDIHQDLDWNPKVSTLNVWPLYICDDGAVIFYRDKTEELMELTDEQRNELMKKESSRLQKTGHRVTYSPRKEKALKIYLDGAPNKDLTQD
In short: as §1

USP48 = target: T3, USP48 (UniProt Q86UV5)
T3 sequence (whole entry): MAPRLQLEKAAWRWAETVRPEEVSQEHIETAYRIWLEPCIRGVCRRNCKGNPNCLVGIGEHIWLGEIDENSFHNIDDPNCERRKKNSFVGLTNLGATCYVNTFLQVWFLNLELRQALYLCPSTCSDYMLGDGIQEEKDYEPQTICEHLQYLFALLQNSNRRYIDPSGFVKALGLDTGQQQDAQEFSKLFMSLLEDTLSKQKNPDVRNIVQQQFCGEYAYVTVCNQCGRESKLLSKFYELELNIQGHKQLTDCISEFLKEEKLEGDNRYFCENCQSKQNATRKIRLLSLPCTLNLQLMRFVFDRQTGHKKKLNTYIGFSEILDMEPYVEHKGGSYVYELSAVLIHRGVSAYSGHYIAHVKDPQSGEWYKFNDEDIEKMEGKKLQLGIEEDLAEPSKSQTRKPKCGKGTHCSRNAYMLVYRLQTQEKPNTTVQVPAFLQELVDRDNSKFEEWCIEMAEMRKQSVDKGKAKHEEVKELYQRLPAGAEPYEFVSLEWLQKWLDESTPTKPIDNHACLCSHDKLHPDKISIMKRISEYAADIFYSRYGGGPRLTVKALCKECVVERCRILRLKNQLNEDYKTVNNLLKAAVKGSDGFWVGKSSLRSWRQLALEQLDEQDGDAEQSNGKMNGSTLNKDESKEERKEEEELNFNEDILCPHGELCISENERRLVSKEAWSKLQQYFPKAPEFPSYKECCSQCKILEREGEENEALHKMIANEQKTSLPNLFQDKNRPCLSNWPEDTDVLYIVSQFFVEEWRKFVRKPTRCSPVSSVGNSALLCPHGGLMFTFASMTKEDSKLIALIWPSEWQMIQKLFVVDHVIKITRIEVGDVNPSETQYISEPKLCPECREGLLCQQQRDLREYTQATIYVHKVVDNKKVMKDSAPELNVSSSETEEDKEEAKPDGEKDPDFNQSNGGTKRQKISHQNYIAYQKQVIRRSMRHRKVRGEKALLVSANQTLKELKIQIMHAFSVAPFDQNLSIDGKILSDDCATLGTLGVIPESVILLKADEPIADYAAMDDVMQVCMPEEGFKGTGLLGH
In short: as §1

USP5 = target: T4, USP5 (UniProt P45974)
T4 sequence (whole entry): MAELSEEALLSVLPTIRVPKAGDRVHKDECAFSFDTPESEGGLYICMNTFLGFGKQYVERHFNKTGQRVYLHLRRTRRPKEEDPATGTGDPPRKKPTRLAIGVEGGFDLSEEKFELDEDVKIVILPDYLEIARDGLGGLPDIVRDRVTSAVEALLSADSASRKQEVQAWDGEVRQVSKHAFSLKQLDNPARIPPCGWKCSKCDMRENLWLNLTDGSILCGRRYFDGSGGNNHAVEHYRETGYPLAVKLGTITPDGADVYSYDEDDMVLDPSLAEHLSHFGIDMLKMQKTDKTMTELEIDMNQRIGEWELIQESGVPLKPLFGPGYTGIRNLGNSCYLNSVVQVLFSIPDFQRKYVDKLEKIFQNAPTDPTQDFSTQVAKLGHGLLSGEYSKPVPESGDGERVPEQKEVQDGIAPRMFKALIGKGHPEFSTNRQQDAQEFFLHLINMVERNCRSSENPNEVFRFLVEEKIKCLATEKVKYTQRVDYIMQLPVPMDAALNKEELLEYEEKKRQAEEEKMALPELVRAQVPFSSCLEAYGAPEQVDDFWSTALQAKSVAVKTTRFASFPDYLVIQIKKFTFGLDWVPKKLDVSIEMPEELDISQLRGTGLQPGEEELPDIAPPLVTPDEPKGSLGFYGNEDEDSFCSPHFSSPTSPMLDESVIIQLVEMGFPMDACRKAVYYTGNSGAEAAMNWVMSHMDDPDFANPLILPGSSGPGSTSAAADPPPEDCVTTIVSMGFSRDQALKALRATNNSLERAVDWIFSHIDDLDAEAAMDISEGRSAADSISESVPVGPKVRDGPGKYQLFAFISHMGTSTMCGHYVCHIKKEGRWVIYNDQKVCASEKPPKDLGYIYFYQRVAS
In short: as §1

USP54 = USP54 (UniProt Q70EL1)
In short: as §1

USP7 = USP7 (UniProt Q93009)
USP7, sequence (Q93009 whole entry, looked up): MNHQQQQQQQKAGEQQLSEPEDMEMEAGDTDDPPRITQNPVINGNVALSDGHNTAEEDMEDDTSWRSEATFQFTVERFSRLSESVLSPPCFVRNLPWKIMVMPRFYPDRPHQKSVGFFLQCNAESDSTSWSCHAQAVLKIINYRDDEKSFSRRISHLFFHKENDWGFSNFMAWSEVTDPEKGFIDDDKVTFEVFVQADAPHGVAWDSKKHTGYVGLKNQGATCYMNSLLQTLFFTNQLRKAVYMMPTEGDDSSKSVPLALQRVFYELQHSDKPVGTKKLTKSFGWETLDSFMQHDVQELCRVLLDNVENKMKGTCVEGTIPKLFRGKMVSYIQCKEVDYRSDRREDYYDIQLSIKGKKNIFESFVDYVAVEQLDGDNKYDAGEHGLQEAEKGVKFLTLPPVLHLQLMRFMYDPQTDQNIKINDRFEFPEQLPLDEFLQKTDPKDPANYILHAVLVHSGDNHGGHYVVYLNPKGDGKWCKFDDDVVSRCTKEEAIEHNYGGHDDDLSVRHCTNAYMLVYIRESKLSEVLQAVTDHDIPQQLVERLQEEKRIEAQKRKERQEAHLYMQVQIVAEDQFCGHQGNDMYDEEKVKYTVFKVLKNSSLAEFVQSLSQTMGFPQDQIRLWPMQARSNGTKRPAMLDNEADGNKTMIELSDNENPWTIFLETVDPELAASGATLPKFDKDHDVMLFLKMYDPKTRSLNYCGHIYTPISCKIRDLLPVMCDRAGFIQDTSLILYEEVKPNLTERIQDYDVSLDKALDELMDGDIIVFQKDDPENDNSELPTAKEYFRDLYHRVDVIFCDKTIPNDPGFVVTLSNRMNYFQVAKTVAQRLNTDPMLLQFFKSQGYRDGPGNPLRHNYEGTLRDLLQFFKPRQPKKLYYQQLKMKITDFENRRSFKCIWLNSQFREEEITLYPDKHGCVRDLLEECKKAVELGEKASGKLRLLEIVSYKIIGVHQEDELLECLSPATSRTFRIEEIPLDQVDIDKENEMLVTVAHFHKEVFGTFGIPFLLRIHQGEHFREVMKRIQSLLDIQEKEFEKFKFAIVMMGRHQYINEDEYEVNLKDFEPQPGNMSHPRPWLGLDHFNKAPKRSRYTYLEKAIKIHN
In short: as §1

USP8 = target: T5, USP8 (UniProt P40818)
T5 sequence (whole entry): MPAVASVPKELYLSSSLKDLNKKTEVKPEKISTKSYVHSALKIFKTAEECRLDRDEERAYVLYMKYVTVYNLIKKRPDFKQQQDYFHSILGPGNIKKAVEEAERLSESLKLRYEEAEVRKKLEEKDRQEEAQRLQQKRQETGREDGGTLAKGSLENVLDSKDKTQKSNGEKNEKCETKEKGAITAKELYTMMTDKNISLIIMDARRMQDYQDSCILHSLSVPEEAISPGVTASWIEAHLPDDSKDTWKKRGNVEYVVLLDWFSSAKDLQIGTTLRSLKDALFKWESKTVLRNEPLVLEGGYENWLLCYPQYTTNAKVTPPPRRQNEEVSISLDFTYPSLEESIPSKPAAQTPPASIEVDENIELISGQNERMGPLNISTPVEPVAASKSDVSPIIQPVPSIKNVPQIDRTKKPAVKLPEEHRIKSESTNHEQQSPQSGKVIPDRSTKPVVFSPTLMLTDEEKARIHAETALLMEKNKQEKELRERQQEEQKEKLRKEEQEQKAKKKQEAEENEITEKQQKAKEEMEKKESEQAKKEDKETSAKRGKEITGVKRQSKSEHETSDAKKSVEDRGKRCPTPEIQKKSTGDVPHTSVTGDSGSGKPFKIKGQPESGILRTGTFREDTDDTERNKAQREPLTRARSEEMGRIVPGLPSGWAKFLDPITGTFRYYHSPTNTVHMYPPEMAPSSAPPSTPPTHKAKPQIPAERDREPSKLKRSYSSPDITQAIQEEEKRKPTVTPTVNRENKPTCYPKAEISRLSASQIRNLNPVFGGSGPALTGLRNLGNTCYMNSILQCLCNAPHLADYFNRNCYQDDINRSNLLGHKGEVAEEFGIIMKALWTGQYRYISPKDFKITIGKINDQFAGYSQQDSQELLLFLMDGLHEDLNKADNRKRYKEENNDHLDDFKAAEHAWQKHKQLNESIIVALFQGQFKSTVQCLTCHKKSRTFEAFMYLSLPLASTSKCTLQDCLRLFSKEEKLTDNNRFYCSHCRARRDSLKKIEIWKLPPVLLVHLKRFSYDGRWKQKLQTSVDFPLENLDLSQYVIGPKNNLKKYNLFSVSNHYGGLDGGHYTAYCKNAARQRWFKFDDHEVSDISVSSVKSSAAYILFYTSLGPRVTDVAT
In short: as §1

USP9X = USP9X (UniProt Q93008)
USP9X, sequence (Q93008 whole entry): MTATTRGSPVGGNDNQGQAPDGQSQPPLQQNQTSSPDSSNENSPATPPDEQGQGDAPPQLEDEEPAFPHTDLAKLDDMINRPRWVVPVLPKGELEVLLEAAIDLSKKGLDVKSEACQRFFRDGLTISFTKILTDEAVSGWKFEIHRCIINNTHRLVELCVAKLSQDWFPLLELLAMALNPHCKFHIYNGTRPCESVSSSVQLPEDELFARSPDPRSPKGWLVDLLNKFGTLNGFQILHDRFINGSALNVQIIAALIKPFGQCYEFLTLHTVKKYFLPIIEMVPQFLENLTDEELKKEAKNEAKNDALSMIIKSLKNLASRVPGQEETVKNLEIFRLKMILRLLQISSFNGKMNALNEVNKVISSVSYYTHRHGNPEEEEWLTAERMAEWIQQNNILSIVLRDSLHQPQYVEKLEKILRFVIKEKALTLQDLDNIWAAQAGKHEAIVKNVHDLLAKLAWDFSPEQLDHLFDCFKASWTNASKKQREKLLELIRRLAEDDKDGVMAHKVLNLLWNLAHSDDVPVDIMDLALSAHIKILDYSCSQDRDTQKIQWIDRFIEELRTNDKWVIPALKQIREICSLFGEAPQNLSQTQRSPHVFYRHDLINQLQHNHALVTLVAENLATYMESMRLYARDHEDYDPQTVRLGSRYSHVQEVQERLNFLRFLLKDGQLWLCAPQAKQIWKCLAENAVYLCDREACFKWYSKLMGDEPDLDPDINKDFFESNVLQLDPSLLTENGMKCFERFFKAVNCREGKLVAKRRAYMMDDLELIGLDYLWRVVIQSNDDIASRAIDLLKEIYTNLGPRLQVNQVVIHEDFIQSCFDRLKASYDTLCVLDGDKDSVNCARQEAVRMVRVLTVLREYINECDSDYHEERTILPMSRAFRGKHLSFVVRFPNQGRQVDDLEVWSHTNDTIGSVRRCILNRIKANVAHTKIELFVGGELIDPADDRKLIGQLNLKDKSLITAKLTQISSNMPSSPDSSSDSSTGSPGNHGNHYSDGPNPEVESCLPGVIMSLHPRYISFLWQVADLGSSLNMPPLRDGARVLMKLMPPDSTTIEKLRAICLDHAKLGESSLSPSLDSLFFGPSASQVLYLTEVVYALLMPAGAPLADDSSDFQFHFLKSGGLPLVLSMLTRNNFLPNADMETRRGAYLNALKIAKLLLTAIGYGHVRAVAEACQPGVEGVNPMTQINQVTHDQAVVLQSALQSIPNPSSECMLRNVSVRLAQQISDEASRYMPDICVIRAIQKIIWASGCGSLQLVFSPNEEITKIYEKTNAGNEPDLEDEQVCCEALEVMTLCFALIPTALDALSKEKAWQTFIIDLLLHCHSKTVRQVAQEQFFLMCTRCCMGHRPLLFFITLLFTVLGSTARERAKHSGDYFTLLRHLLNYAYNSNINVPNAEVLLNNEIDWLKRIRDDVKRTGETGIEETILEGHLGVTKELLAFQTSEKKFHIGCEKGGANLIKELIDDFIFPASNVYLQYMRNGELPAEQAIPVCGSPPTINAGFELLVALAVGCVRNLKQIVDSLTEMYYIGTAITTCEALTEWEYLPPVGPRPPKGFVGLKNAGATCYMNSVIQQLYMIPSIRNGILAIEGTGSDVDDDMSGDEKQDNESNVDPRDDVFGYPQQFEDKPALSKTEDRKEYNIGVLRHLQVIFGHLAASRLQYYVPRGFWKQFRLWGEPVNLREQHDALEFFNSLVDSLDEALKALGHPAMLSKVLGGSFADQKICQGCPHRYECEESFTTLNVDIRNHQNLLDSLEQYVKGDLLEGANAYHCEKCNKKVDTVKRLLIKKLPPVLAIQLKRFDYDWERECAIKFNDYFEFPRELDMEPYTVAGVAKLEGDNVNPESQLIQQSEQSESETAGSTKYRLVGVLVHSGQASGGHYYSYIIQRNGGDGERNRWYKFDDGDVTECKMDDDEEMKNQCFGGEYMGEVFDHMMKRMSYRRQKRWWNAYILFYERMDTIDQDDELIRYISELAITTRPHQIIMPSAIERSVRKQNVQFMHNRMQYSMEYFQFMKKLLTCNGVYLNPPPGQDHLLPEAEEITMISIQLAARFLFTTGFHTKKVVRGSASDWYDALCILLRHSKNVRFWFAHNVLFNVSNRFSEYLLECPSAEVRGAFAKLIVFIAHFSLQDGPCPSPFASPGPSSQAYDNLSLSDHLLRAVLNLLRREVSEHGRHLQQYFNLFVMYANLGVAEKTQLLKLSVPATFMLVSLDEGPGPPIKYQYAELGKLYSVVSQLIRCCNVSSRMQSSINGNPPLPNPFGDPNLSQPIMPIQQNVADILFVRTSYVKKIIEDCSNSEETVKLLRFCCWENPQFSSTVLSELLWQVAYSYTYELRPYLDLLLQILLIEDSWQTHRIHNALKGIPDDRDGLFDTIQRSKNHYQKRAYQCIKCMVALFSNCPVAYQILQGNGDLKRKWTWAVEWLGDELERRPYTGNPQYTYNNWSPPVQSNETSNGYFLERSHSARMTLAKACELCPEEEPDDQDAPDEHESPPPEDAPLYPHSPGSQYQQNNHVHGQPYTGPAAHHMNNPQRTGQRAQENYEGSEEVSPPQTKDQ
In short: as §1

UniProt O00487 = target: UniProt O00487
UniProt O00487, sequence (O00487 whole entry): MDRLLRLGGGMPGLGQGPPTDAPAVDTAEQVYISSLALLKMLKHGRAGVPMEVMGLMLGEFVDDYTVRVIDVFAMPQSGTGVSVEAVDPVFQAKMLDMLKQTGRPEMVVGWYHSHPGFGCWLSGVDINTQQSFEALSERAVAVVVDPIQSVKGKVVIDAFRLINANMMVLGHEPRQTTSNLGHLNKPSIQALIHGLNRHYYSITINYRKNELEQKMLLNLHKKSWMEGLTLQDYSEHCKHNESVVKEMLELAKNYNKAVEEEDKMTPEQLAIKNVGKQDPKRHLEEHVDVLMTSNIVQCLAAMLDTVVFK
In short: as §1

Measured: log2 ratio of Biotin-Ahx-Ub-VS probe labelling

Cc1ccn2cc(CNC(=O)CCl)nc2c1.Cl
inactive: USP42 0.192 | USP46 -0.0106 | USP47 -0.5 | USP48 -0.153 | USP5 0.0336 | USP54 0.581 | USP7 -0.341 | USP8 -0.325 | USP9X -0.141 | UniProt O00487 -0.0788
